Laboratory results from PubChem BioAssay (NCI).
About 83,000 compounds went through this panel and 20% of them were active in at least one assay; those are over-represented in the sample as a whole.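 Each cell line was grown in a 96-well plate and treated with one concentration of compound for 48 hours. Values below 10 were considered active.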 Unmarked numbers belong to inactive results.

System: MDA-MB-435 melanoma
Assay: NCI-60 one-dose screen, 48 h (100 = growth as untreated, 0 = no growth, -100 = all killed)
Conditions: 1 µM

Compound | growth
CC/C(=C(\c1ccc(O)cc1)c1ccc(OCCN(C)C(=O)COCCNC(=O)Cc2ccc3c(c2)CN([C@@H]2CCC(=O)NC2=O)C3=O)cc1)c1ccccc1 | 97%
CC/C(=C(\c1ccc(O)cc1)c1ccc(OCCN(C)C(=O)CCOCCNC(=O)c2ccc3c(c2)CN([C@@H]2CCC(=O)NC2=O)C3=O)cc1)c1ccccc1 | 100%
CC/C(=C(/c1ccc(O)cc1)c1ccc(OCCN(C)C(=O)CCOCCNC(=O)Cc2ccc3c(c2)CN([C@@H]2CCC(=O)NC2=O)C3=O)cc1)c1ccccc1 | 104%
CC/C(=C(/c1ccc(O)cc1)c1ccc(OCCN(C)C(=O)COCCOCCNC(=O)c2ccc3c(c2)CN([C@@H]2CCC(=O)NC2=O)C3=O)cc1)c1ccccc1 | 101%
CC/C(=C(\c1ccc(O)cc1)c1ccc(OCCNC)cc1)c1ccccc1 | 104%
CC/C(=C(/c1ccc(O)cc1)c1ccc(OCCN(C)C(=O)COCCOCCNC(=O)Cc2ccc3c(c2)CN([C@@H]2CCC(=O)NC2=O)C3=O)cc1)c1ccccc1 | 107%

Same assay, conditions: 10 µM

Compound | growth
CC/C(=C(\c1ccc(O)cc1)c1ccc(OCCN(C)C(=O)COCCNC(=O)Cc2ccc3c(c2)CN([C@@H]2CCC(=O)NC2=O)C3=O)cc1)c1ccccc1 | 59.2%
CC/C(=C(\c1ccc(O)cc1)c1ccc(OCCN(C)C(=O)CCOCCNC(=O)c2ccc3c(c2)CN([C@@H]2CCC(=O)NC2=O)C3=O)cc1)c1ccccc1 | 95.4%
CC/C(=C(/c1ccc(O)cc1)c1ccc(OCCN(C)C(=O)CCOCCNC(=O)Cc2ccc3c(c2)CN([C@@H]2CCC(=O)NC2=O)C3=O)cc1)c1ccccc1 | 85%
CC/C(=C(/c1ccc(O)cc1)c1ccc(OCCN(C)C(=O)COCCOCCNC(=O)c2ccc3c(c2)CN([C@@H]2CCC(=O)NC2=O)C3=O)cc1)c1ccccc1 | 97%
CC/C(=C(\c1ccc(O)cc1)c1ccc(OCCNC)cc1)c1ccccc1 | 74.5%
CC/C(=C(/c1ccc(O)cc1)c1ccc(OCCN(C)C(=O)COCCOCCNC(=O)Cc2ccc3c(c2)CN([C@@H]2CCC(=O)NC2=O)C3=O)cc1)c1ccccc1 | 73.6%
